Laboratory results taken from PubChem BioAssay (EPA / NIEHS).
Activity calls are given as the source filed them. The calls were made as follows: active = hit-call score of the fitted dose curve at least 0.9, where 1 is the maximum; inactive = score below 0.9.

experiment: IUF_NPC1a_proliferation_area_72hr: Leibniz Research Institute for Environmental Medicine (IUF) 72-hour Neural Progenitor Cell Proliferation Area Assay (NPC1a) (AID 2284208)
Protocol: IUF_NPC1 is a cell-based, multiplexed assay that uses hNPC, a human primary neural progenitor cells, with measurements taken at 72 hours after chemical dosing in a 96-well plate. Human neural progenitor cells (hNPC) are generated from human fetal brain cortex at gestational week (GW) 16-19. Grown in suspension culture and under proliferative conditions (proliferation media and growth factors), these cells represent neural progenitor cell proliferation. In the NPC1 assay, hNPC's are exposed to the test compound for 72h. Cell proliferation is assessed as an increase in sphere area using automated phase contrast imaging and as incorporation of Bromodeoxyuridine (BrdU) during DNA synthesis using a luminescence-based cell proliferation ELISA. In parallel, the cell viability is assessed using an alamar blue viability assay and the cytotoxicity using a lactate dehydrogenase dependent membrane integrity assay.IUF_NPC1a_proliferation_area_72hr is one of 4 assay components measured from the IUF_NPC1 assay. It is designed to measure cell proliferation as assessed by an increase in sphere area over 72 h using automated phase contrast imaging.Data from the IUF_NPC1a_proliferation_area component was analyzed at the endpoint IUF_NPC1a_proliferation_area in the positive analysis fitting direction relative to DMSO as the negative control and baseline of activity. Using a type of growth reporter, gain or loss-of-signal activity can be used to understand cell proliferation effects.
After the cell expansion period, the cells are cultured for up to four weeks in which they are passaged every week. Between one to three days after passaging, depending on the size chosen for passaging, spheres at a size of 0.3 mm are used in the assay. For the assessment of neural progenitor cell proliferation, the spheres are plated in poly-Hema coated 96-well U-bottom plates filled with proliferation medium containing growth factors (EGF and FGF). One 0.25 - 0.35 mm big sphere is plated in the middle of each well. Within 3 days NPCs proliferate and grow in size. Cultivation during the test method is performed at 37C and 5% CO2 at a pH of 7.2-7.6. As a positive control, spheres are cultivated in the absence of growth factors (EGF and FGF), which dramatically reduces proliferation. Exposure starts on the plating day (day 0) and is continued over three days, without chemical renewal, until the experiment is terminated. The assay is terminated by the assessment of cell viability, cytotoxicity, and proliferation by BrdU. All endpoints are generated from the same experimental run and from each well/sphere in the 96-well plate.

Row | Structure (SMILES) | outcome | AC50
1 | [O-][Cl+3]([O-])([O-])O | inactive | –
2 | C[n+]1ccc(-c2ccccc2)cc1 | – | 18.7 µM (active)
3 | [Cd+2].[Cl-].[Cl-] | inactive | –
4 | CNC1(c2ccccc2Cl)CCCCC1=O (stereo not given) | inactive | –
5 | CC1(C)[C@H](C=C(Cl)Cl)[C@H]1C(=O)OCc1c(F)c(F)cc(F)c1F | inactive | –
6 | CC(C)CC(C)c1sccc1NC(=O)c1cn(C)nc1C(F)(F)F (stereo not given) | inactive | –
7 | COP(=O)(OC)SCN1C(=O)c2ccccc2C1=O | inactive | –
8 | CC1(C)[C@H](C(=O)O[C@H](C#N)c2cccc(Oc3ccccc3)c2)[C@@H]1C=C(Br)Br | inactive | –
9 | CC1(C)C(C=C(Cl)Cl)[C@H]1C(=O)O[C@H](C#N)c1cccc(Oc2ccccc2)c1 (stereo not given in full) | inactive | –
10 | CCOP(=O)(Oc1cnc(C(C)(C)C)nc1)OC(C)C (stereo not given) | inactive | –
11 | Brc1ccc(Oc2cc(Br)c(Br)cc2Br)c(Br)c1 | inactive | –
12 | [CH3][Hg][Cl] | – | 0.37 µM (active)
13 | CP(=O)(O)CCC(N)C(=O)O (stereo not given) | inactive | –
14 | CC1(C)C(C=C(Cl)Cl)C1C(=O)O[C@H](C#N)c1cccc(Oc2ccccc2)c1 (stereo not given in full) | inactive | –
15 | Cc1ccc(OP(=O)(Oc2ccc(C)cc2)Oc2ccc(C)cc2)cc1 (tested in a mixture with another compound) | inactive | –
16 | CC(C)CCCCCCCOP(=O)(Oc1ccccc1)Oc1ccccc1 | inactive | –
17 | CCOP(=O)(OCC)SCSC(C)(C)C | inactive | –
18 | CCOP(=S)(OCC)SCS(=O)C(C)(C)C (stereo not given) | inactive | –
19 | CCOP(=O)(OCC)OC(Cl)C(Cl)(Cl)Cl (stereo not given) | inactive | –
20 | CC(=O)[O-].CC(=O)[O-].O.O.O.[Pb+2] | inactive | –
21 | CC(=O)[O-].[Tl+] | – | 76.8 µM (active)
22 | Brc1ccc(Oc2ccc(Br)cc2Br)c(Br)c1 | inactive | –
23 | C/C(=C/C=C/[C@@H](C)C(=O)O)[C@H]1CN[C@H](C(=O)O)[C@H]1CC(=O)O | inactive | –
24 | O=C1N[C@@H]2C(=C[C@H](O)[C@@H](O)[C@H]2O)c2cc3c(c(O)c21)OCO3 | – | 0.0237 µM (active)
25 | Cn1nc(C(F)(F)F)c(CS(=O)(=O)C2=NOC(C)(C)C2)c1OC(F)F | – | 22.1 µM (active)
26 | C[n+]1ccc(-c2cc[n+](C)cc2)cc1 | inactive | –
27 | CCOP(=O)(OCC)SCSCC | inactive | –
28 | CC1(C)[C@@H](C=C(Cl)Cl)[C@@H]1C(=O)O[C@@H](C#N)c1ccc(F)c(Oc2ccccc2)c1 | inactive | –
29 | CNC(=N[N+](=O)[O-])NCC1CCOC1 (stereo not given) | inactive | –
30 | CC1(C)C(C=C(Cl)c2ccc(Cl)cc2)C1C(=O)OC(C#N)c1ccc(F)c(Oc2ccccc2)c1 (stereo not given) | inactive | –
